± gives the standard deviation of the averaged measurements. For part of these data: About 5,400 targets were measured; listed, in parts, are those with the largest changes and a random draw of the rest. For part of these data: Of roughly 6,500 targets only a part is listed; those with the largest changes were picked by preference.
How the values were obtained:
[1] = compound: Nc1ncnc2c1ncn2[C@@H]1O[C@H](COP(=O)(O)OP(=O)(O)OP(=O)(O)O)[C@@H](O)[C@H]1O [adenosine triphosphate]; test: NP40-soluble protein abundance relative to vehicle (solubility fold change) (ratio); higher = more soluble protein in presence of ATP
Summary of the method: (§1)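 Jurkat crude lysate (Dounce-homogenised) was treated with eight concentrations from 0.1 to 10 mM for 10 min at room temperature, then 3 min at 37 °C. It was solubilised with 0.8% NP40 and benzonase (60 min, 4 °C) and ultracentrifuged, and the supernatant was TMT-labelled for LC-MS/MS. Intensities were vsn-normalised, and the value is the fold change against the NP40-processed vehicle per replicate, from three independent experiments.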

[2] = compound: Nc1nc2c(ncn2[C@@H]2O[C@H](COP(=O)(O)OP(=O)(O)OP(=O)(O)O)[C@@H](O)[C@H]2O)c(=O)[nH]1 [guanosine triphosphate]; test: NP40-soluble protein abundance relative to vehicle (solubility fold change) (ratio); higher = more soluble protein in presence of GTP
Summary of the method: as §1

Chain of UniProt Q7Z478 (Q7Z478 whole entry, one chain of several): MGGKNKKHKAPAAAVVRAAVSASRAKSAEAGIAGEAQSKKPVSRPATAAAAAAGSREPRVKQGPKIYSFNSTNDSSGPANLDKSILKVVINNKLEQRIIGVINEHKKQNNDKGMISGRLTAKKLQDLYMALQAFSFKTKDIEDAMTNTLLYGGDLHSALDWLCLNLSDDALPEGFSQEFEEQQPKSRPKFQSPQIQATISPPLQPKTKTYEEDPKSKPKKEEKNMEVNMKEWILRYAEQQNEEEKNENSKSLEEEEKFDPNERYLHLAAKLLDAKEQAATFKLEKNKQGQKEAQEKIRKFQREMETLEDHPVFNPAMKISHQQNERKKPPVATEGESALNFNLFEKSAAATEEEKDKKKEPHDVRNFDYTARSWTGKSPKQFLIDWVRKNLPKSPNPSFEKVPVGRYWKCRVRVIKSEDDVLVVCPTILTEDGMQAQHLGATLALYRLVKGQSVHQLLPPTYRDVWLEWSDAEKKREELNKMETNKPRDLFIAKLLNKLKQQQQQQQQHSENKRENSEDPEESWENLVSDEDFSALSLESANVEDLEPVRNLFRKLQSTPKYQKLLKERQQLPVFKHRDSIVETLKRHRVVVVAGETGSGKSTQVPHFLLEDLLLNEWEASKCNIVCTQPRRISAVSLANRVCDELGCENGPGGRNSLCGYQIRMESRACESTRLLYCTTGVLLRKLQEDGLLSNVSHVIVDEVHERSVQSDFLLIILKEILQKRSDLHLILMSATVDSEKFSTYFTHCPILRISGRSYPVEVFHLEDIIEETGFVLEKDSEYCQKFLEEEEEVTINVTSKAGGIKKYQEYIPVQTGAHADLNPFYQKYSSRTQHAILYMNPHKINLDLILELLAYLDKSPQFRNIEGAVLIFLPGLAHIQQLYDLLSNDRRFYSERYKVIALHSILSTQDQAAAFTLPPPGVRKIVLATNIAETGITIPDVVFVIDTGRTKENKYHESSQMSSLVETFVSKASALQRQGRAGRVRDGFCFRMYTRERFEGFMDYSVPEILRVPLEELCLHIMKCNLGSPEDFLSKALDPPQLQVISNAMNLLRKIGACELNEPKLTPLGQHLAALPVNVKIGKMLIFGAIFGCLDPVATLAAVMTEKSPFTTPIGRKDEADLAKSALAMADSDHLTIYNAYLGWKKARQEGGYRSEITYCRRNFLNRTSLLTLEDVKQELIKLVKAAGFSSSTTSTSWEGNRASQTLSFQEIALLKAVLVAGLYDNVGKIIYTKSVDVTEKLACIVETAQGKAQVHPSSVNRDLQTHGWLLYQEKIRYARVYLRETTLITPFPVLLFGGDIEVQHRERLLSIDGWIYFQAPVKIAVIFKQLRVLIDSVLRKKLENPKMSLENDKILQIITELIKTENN
Chain of UniProt Q9Y383 (Q9Y383 whole entry): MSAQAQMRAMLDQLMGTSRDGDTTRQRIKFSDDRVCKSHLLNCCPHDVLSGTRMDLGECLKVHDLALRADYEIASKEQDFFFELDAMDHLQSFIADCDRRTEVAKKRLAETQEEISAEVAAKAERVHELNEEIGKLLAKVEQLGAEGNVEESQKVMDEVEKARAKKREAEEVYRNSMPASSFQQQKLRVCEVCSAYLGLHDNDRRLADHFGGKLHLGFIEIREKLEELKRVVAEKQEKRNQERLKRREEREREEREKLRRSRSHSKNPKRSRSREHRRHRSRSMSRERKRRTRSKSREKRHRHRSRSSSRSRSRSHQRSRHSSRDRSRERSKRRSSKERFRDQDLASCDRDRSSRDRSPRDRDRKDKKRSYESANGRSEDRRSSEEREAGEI
Chain of UniProt Q16851 (Q16851 whole entry, one chain of several): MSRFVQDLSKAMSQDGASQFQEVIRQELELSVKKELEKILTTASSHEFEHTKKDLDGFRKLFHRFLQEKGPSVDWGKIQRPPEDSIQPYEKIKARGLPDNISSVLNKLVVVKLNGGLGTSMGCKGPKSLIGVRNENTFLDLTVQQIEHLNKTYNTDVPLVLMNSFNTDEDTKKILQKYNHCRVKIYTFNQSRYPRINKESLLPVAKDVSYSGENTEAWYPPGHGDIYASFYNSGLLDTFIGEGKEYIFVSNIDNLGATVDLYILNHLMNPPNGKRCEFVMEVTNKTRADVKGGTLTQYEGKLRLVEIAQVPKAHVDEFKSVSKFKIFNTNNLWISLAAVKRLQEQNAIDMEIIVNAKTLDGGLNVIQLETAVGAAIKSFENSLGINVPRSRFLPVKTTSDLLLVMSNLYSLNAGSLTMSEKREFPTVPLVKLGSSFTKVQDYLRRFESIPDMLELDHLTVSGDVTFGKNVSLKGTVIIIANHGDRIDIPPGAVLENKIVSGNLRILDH
Chain of UniProt P20936 (P20936 whole entry, one chain of several): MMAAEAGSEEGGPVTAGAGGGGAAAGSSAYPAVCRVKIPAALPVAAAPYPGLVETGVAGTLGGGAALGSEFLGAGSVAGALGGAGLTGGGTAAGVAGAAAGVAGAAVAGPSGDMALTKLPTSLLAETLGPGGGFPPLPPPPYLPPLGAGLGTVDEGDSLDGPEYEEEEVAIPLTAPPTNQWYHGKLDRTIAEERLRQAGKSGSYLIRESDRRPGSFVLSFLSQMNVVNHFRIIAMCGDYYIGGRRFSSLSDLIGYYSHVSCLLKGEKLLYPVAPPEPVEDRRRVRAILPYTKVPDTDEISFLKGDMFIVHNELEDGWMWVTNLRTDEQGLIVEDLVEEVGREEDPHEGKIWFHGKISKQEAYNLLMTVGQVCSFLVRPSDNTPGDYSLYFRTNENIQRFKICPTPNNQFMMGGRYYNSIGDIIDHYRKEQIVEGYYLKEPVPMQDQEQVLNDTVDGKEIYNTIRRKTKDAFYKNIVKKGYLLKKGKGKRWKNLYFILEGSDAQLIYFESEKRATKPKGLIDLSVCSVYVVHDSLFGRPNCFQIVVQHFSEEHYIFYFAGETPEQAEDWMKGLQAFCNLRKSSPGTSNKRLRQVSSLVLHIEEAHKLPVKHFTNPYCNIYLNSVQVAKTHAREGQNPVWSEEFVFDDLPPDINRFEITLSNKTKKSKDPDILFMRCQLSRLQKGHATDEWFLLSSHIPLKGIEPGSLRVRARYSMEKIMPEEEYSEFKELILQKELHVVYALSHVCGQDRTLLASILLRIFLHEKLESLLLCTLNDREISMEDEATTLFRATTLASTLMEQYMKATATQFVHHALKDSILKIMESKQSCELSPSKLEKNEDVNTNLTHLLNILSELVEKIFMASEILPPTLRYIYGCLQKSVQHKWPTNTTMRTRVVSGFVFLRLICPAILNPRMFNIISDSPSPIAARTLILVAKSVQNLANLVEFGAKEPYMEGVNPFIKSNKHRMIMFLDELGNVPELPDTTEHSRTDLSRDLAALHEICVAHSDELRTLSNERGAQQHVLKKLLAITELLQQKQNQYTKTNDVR
Chain of UniProt Q14141 (Q14141 whole entry, one chain of several): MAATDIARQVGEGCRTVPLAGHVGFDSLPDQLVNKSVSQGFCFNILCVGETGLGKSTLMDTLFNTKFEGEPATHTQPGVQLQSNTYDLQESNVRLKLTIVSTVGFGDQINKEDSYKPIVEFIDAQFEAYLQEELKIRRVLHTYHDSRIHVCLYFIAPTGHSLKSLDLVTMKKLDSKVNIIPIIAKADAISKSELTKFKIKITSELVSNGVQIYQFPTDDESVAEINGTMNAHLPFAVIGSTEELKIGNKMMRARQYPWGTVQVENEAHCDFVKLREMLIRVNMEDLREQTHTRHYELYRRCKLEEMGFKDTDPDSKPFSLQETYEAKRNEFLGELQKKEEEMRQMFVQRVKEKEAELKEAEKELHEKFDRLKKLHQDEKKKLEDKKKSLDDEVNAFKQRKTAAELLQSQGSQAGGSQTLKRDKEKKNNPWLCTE
Chain of UniProt P10242 (P10242 whole entry, one chain of several): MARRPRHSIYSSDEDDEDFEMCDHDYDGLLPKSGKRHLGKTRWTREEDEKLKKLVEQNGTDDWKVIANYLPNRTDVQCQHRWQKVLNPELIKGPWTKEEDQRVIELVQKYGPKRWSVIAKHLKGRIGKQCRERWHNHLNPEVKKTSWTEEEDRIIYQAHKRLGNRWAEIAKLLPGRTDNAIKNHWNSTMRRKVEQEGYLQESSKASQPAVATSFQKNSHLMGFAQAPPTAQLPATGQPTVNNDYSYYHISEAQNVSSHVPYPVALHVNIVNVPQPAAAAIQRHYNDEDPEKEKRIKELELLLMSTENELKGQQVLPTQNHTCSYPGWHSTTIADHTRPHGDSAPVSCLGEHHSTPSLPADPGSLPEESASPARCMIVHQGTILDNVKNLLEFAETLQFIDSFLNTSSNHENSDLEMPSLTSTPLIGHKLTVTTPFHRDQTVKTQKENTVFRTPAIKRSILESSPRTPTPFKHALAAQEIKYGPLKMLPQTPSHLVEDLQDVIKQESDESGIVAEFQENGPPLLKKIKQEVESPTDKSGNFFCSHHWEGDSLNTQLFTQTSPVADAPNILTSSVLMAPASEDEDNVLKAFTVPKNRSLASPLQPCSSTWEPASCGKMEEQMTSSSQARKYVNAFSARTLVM
Chain of UniProt Q9Y2Q3 (Q9Y2Q3 whole entry, one chain of several): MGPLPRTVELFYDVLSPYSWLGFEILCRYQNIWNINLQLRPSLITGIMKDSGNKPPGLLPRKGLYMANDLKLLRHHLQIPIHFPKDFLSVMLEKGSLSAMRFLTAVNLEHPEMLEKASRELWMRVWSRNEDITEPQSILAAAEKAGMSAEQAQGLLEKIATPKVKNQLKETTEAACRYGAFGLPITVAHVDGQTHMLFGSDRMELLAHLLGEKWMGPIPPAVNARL
Chain of UniProt Q96B45 (Q96B45 whole entry, looked up, one chain of several): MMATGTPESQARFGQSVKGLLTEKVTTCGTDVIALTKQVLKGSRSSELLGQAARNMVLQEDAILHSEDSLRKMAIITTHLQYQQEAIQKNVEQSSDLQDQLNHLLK
Chain of UniProt P19256 (P19256 whole entry, one chain of several): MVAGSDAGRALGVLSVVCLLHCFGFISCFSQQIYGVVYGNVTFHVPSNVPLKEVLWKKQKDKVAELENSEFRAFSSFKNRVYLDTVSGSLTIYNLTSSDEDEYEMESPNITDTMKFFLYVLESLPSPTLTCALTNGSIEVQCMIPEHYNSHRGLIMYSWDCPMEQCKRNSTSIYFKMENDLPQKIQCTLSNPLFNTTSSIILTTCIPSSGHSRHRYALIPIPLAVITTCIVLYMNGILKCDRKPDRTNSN

Target	NP40-soluble protein abundance ([1]; concentration: 1mM)	NP40-soluble protein abundance ([1]; concentration: 2mM)	NP40-soluble protein abundance ([1]; concentration: 4mM)	NP40-soluble protein abundance ([1]; concentration: 6mM)	NP40-soluble protein abundance ([1]; concentration: 8mM)	NP40-soluble protein abundance ([1]; concentration: 10mM)	NP40-soluble protein abundance ([2]; concentration: 0.1mM)	NP40-soluble protein abundance ([2]; concentration: 0.5mM)	NP40-soluble protein abundance ([2]; concentration: 1mM)	NP40-soluble protein abundance ([2]; concentration: 2mM)	NP40-soluble protein abundance ([2]; concentration: 4mM)	NP40-soluble protein abundance ([2]; concentration: 6mM)	NP40-soluble protein abundance ([2]; concentration: 8mM)	NP40-soluble protein abundance ([2]; concentration: 10mM)
UniProt Q9Y3I0	0.997 ± 0.038	0.974 ± 0.025	0.979 ± 0.043	1.04 ± 0.04	1.02 ± 0.048	1.02 ± 0.048								
LUC7L2 (UniProt Q9Y383)	1.84 ± 0.14	1.95 ± 0.034	2.05 ± 0.038	2.21 ± 0.066	2.12 ± 0.087	2.11 ± 0.095								
WDR3 (UniProt Q9UNX4)	1.28 ± 0.11	1.46 ± 0.1	1.82 ± 0.17	1.97 ± 0.2	2.23 ± 0.2	2.34 ± 0.13								
F5H8D7|P18887 (UniProt P18887)							0.976 ± 0.073	1.02 ± 0.085	1.04 ± 0.081	1 ± 0.1	1.03 ± 0.098	1.06 ± 0.1	1.13 ± 0.1	1.1 ± 0.12
SMCHD1 (UniProt A6NHR9)							1.05 ± 0.04	1.06 ± 0.055	0.999 ± 0.029	1.03 ± 0.07	1.04 ± 0.056	1.04 ± 0.043	1.02 ± 0.051	1.01 ± 0.098
C9JWG0|Q16851-2 (UniProt Q16851)							1.04 ± 0.03	1.04 ± 0.052	1 ± 0.046	1.01 ± 0.071	1.01 ± 0.042	1.01 ± 0.067	0.998 ± 0.057	0.983 ± 0.065
A0A087WUC6|E9PI68|Q15005|E9PL01 (UniProt Q15005)							0.955 ± 0.026	0.955 ± 0.018	0.899 ± 0.025	0.882 ± 0.05	0.858 ± 0.041	0.881 ± 0.045	0.859 ± 0.055	0.843 ± 0.061
F8VQE1|Q9UHB6|Q9UHB6-2|Q9UHB6-4|Q9UHB6-5 (UniProt Q9UHB6)							0.977 ± 0.045	0.955 ± 0.12	1.16 ± 0.11	1.16 ± 0.1	1.35 ± 0.12	1.71 ± 0.067	1.95 ± 0.29	2.21 ± 0.23
B1AMS2|Q14141|Q14141-2|Q14141-4 (UniProt Q14141)							1.03 ± 0.053	0.998 ± 0.011	0.968 ± 0.062	0.9155 ± 0.0055	0.941 ± 0.054	0.921 ± 0.016	0.941 ± 0.1	0.857 ± 0.013
E9PGC0|P20936|P20936-2|P20936-4 (UniProt P20936)							1.05 ± 0.069	1.04 ± 0.091	1.02 ± 0.11	0.997 ± 0.072	0.909 ± 0.027	0.931 ± 0.032	0.961 ± 0.048	0.899 ± 0.031
H0Y362|Q8NEW0 (UniProt Q8NEW0)							1.21 ± 0.043	1.14 ± 0.018	1.14 ± 0.026	1.13 ± 0.1	1.05 ± 0.062	1.05 ± 0.11	1.04 ± 0.055	0.959 ± 0.013
C9JMV9|Q03154|Q03154-4 (UniProt Q03154+C9JMV9)							1.03 ± 0.012	1.03 ± 0.011	0.97 ± 0.078	0.924 ± 0.036	0.954 ± 0.019	0.933 ± 0.031	0.94 ± 0.05	0.956 ± 0.12
E9PFN5|Q9Y2Q3 (UniProt Q9Y2Q3)							0.922 ± 0.042	0.934 ± 0.038	0.895 ± 0.036	0.906 ± 0.043	0.887 ± 0.042	0.888 ± 0.031	0.829 ± 0.082	0.86 ± 0.079
F5GWT4|Q9H4A3|Q9H4A3-2|Q9H4A3-5|Q9H4A3-6|Q9H4A3-7 (UniProt Q9H4A3)							0.963 ± 0.058	0.99 ± 0.079	1 ± 0.081	0.96 ± 0.07	0.973 ± 0.061	0.978 ± 0.066	0.999 ± 0.074	0.994 ± 0.082
A0A0B4J1R7|Q96B45 (UniProt Q96B45)							0.918 ± 0.15	0.977 ± 0.18	1.02 ± 0.17	1.09 ± 0.11	1.09 ± 0.24	1 ± 0.19	1.02 ± 0.12	1.06 ± 0.18
F8W8G5|P10242|P10242-10|P10242-11|P10242-2|P10242-4|P10242-7|P10242-8|P10242-9 (UniProt P10242)							1.02 ± 0.063	1.04 ± 0.077	1.08 ± 0.073	1.08 ± 0.086	1.12 ± 0.037	1.12 ± 0.1	1.15 ± 0.044	1.13 ± 0.051
E9PG35|E9PHF7|F5GYT8|Q96RQ3|G5E9X5 (UniProt Q96RQ3)							1.04 ± 0.093	1.07 ± 0.078	1.02 ± 0.16	1.08 ± 0.11	1.09 ± 0.15	1.08 ± 0.077	1.05 ± 0.19	1.03 ± 0.13
B1AMW1|P19256|P19256-2|P19256-3 (UniProt P19256)							0.879 ± 0.05	0.937 ± 0.095	0.973 ± 0.11	0.915 ± 0.064	0.979 ± 0.038	1.03 ± 0.088	0.952 ± 0.036	0.958 ± 0.047
F2Z3N7|C9JZ87|Q9NUM4 (UniProt Q9NUM4)							0.98 ± 0.036	0.932 ± 0.076	1.15 ± 0.077	1.06 ± 0.048	0.84 ± 0.18	0.949 ± 0.045	0.989 ± 0.051	0.969 ± 0.078
A6NHB5|A6NHN7|Q14202|Q14202-2 (UniProt Q14202)							1.08 ± 0.056	1.12 ± 0.075	1.18 ± 0.092	1.31 ± 0.14	1.37 ± 0.16	1.4 ± 0.15	1.46 ± 0.15	1.42 ± 0.16
E7EPN9|Q9Y520|Q9Y520-4|Q9Y520-5|Q9Y520-7 (UniProt Q9Y520)							1.01 ± 0.02	1.01 ± 0.054	1.1 ± 0.063	1.14 ± 0.073	1.24 ± 0.057	1.36 ± 0.075	1.53 ± 0.14	1.7 ± 0.2
A0A087WYN9|Q7Z478 (UniProt Q7Z478)							1.34 ± 0.086	1.69 ± 0.26	1.66 ± 0.28	1.77 ± 0.29	1.8 ± 0.23	1.84 ± 0.27	1.86 ± 0.27	1.86 ± 0.19
H0YL22|Q9Y375 (UniProt Q9Y375)							0.979 ± 0.059	1.05 ± 0.082	0.936 ± 0.088	0.969 ± 0.071	0.922 ± 0.036	0.924 ± 0.065	0.921 ± 0.071	0.943 ± 0.059
UniProt Q9UL54-2	1.29 ± 0.17	1.54 ± 0.35	1.57 ± 0.33	1.67 ± 0.33	1.63 ± 0.24	1.69 ± 0.4								
D6R938|E9PBG7|E9PF82|Q13557|Q13557-10|Q13557-11|Q13557-12|Q13557-3|Q13557-4|Q13557-5|Q13557-6|Q13557-8|Q13557-9 (UniProt Q13557)							1 ± 0.11	1.04 ± 0.14	1.07 ± 0.14	1.08 ± 0.15	1.1 ± 0.1	1.13 ± 0.1	1.09 ± 0.17	1.14 ± 0.14

— the supplement of paper PMC6411743
